Measured values from PubChem BioAssay (EPA / NIEHS).
Records with an inconclusive call do not appear. Activity calls are given as the source filed them. Rule for the calls, unless noted: active = hit-call score of the fitted dose curve at least 0.9, where 1 is the maximum; inactive = score below 0.9.

Assays:
[1] = ATG_NFI_CIS: Attagene CIS-FACTORIAL HepG2 Assay for human Nuclear Factor I (NFI) (AID 2282989); details: HepG2 cis-regulatory reporter, NFI response element transcription; actives raise or lower the signal
How it was run: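 Cells: human liver HepG2, transiently transfected with promoter-regulated reporter transcription units. Exposure 24 h. Detection: fluorescent RT-PCR products separated by capillary electrophoresis, normalised to DMSO negative control.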

[2] = target: Myc proto-oncogene protein (Homo sapiens) (UniProt P01106); assay: ATG_Myc_CIS: Attagene CIS-FACTORIAL HepG2 Assay for human Myelocytomatosis (Myc) Proto-Oncogene Transcription Factor (AID 2282990); details: HepG2, Attagene cis-reporter transcription factor activity; actives raise or lower the signal
Sequence of Myc proto-oncogene protein (Homo sapiens) (P01106 whole entry, looked up): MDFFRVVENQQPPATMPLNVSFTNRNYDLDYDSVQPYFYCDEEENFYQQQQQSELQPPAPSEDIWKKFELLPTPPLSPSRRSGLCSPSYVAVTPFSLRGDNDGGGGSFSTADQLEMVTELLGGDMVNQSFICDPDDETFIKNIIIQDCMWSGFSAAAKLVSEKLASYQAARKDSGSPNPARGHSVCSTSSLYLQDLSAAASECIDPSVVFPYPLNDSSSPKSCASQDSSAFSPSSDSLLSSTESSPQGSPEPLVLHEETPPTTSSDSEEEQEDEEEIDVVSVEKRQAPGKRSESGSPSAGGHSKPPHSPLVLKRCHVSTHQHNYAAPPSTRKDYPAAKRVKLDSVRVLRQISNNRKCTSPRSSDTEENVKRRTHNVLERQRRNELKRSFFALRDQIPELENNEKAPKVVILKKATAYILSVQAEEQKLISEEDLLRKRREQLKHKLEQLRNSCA
How it was run: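 Transiently transfected HepG2 cells bearing cis-promoter reporter units for endogenous transcription factors; 24 h exposure. Reporter mRNA measured by RT-PCR, 6-FAM primer extension, HpaI cut and capillary electrophoresis; bidirectional fit relative to DMSO.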

[3] = ATG_NRF2_ARE_CIS: Attagene CIS-FACTORIAL HepG2 Assay for human Nuclear Factor Erythroid 2 Related Factor 2 (NFR2) response to Antioxidant Response Elements (ARE) (AID 2282992); details: HepG2 Attagene ARE/NRF2 reporter, transcription factor activity; actives raise or lower the signal;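 for AC50: reporter mRNA level measured by RT-PCR and capillary electrophoresis fluorescence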
How it was run: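 HepG2 cells transiently transfected with multiplexed cis-regulated reporter transcription units measure endogenous transcription factor activity. Reporter mRNA at 24 h is quantified by RT-PCR, fluorescent labelling and capillary electrophoresis, with bidirectional fitting relative to DMSO.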

[4] = ATG_Oct_MLP_CIS: Attagene CIS-FACTORIAL HepG2 Assay for human Octamer-Binding Transcription Factor (Oct) (AID 2282993); details: HepG2 Attagene cis-factorial Oct reporter, mRNA; actives raise or lower the signal
How it was run: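 HepG2, transient MRTU transfection, cis promoter elements; 24 h dosing; RT-PCR/CE fluorescence read-out of reporter mRNA; fit both directions vs DMSO.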

[5] = target: Cellular tumor antigen p53 (Homo sapiens) (UniProt P04637); assay: ATG_p53_CIS: Attagene CIS-FACTORIAL HepG2 Assay for human p53 Transcription Factor (AID 2282994); details: HepG2 p53 cis-element reporter, Attagene mRNA; actives raise or lower the signal
Sequence of Cellular tumor antigen p53 (Homo sapiens) (P04637 whole entry, looked up): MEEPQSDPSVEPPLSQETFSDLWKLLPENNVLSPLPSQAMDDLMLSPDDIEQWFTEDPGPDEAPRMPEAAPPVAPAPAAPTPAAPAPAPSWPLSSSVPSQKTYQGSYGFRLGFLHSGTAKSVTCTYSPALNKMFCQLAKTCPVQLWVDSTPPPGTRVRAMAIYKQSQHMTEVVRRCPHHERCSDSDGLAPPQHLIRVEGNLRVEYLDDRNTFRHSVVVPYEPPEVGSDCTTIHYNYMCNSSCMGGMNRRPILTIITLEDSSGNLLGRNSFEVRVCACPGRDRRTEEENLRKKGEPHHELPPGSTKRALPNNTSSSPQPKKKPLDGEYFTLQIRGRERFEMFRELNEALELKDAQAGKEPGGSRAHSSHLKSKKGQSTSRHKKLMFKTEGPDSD
How it was run: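 HepG2 cells transiently transfected with multiplexed cis-regulated reporter transcription units read endogenous TF activity. After 24 h compound exposure, reporter mRNA was quantified by RT-PCR, fluorescent labelling, HpaI digestion and capillary electrophoresis; bidirectional fits versus DMSO baseline.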

[6] = BSK_3C_TissueFactor: BioMAP Diversity Plus: 3C Assay for Tissue Factor Biomarker Activity (AID 2282997); details: BioMAP 3C HUVEC, tissue factor biomarker readout; actives raise or lower the signal
How it was run: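 Primary human umbilical vein endothelial cells in the 3C system were exposed to test chemical for 24 h, then Tissue Factor measured by ELISA. Activity was fitted bidirectionally against DMSO as negative control and baseline.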

[7] = BSK_3C_uPAR: BioMAP Diversity Plus: 3C Assay for Urokinase-type plasminogen activator receptor (uPAR) Biomarker Activity (AID 2282998); details: BioMAP 3C HUVEC, uPAR biomarker ELISA; actives raise or lower the signal
How it was run: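 A multiplexed primary-cell system built on human umbilical vein endothelium was used, with chemical present for 24 h before reading. Cell-surface uPAR was detected by ELISA; signal change in either direction counted against DMSO.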

[8] = BSK_3C_VCAM1: BioMAP Diversity Plus: 3C Assay for Vascular cell adhesion molecule 1 (VCAM1) Biomarker Activity (AID 2282999); details: BioMAP 3C HUVEC, VCAM1 ELISA, cytokine-stimulated; actives raise or lower the signal
How it was run: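 Human umbilical vein endothelial cells (3C system), biomarker read by ELISA 24 h after dosing; bidirectional fit against DMSO baseline. Cytotoxicity tracked by SRB total-protein staining in parallel cultures at biomarker time.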

[9] = BSK_4H_Eotaxin3: BioMAP Diversity Plus: 4H Assay for Eotaxin 3 Biomarker Activity (AID 2283000); details: primary human endothelial cells (HUVEC); actives raise or lower the signal
How it was run: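 HUVEC, 24 h post-dose, ELISA for Eotaxin-3/CCL26. Gain or loss of signal fitted bidirectionally vs DMSO baseline.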

[10] = target: human Peroxisome Proliferator-activated Receptor delta (PPARd), PPARD (gene 5467) (UniProt Q03181); assay: ATG_PPARd_TRANS: Attagene TRANS-FACTORIAL HepG2 Assay for human Peroxisome Proliferator-activated Receptor delta (PPARd) (AID 2283002; active = hit-call score of the fitted dose curve at least 0.9, where 1 is the maximum)
Sequence of human Peroxisome Proliferator-activated Receptor delta (PPARd), PPARD (gene 5467) (Q03181 whole entry, looked up, the tested form may be a part): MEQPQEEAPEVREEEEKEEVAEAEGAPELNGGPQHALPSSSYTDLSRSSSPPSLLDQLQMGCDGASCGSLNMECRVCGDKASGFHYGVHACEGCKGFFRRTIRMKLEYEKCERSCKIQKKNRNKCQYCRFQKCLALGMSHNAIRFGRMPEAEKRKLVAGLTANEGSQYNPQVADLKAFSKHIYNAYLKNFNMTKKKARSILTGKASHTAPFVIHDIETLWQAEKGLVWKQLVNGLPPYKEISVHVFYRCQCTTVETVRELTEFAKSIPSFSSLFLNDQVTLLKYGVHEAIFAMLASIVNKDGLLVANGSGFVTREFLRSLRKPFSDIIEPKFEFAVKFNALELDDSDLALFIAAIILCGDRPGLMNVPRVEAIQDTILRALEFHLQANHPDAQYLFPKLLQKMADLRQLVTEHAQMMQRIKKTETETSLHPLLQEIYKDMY
How it was run: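 HepG2 cells transiently transfected with GAL4-UAS multiplexed reporter units driven by exogenous chimeric NR-GAL4 proteins; 24 h compound exposure. Reporter mRNA measured by RT-PCR, 6-FAM primer extension, HpaI digestion and capillary electrophoresis; gain of signal fitted relative to DMSO.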

[11] = read-out: Intercellular Adhesion Molecule 1 (ICAM1), ICAM1 (gene 3383); assay: BSK_3C_ICAM1: BioMAP Diversity Plus: 3C Assay for Intercellular Adhesion Molecule 1 (ICAM1) Biomarker Activity (AID 2283003); details: primary human endothelial cells (HUVEC); actives raise or lower the signal
How it was run: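 Primary human umbilical vein endothelial cells in the BioMAP 3C system were exposed to chemicals for 24 h, then ICAM-1 was quantified by ELISA. Activity was fitted bidirectionally against the DMSO negative control baseline.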

[12] = target: Retinoic acid receptor alpha (Homo sapiens) (UniProt P10276); assay: ATG_RARa_TRANS: Attagene TRANS-FACTORIAL HepG2 Assay for human Retinoic Acid Receptor alpha (RARa) (AID 2283005; active = hit-call score of the fitted dose curve at least 0.9, where 1 is the maximum)
Sequence of Retinoic acid receptor alpha (Homo sapiens) (P10276 whole entry, looked up, the tested form may be a part): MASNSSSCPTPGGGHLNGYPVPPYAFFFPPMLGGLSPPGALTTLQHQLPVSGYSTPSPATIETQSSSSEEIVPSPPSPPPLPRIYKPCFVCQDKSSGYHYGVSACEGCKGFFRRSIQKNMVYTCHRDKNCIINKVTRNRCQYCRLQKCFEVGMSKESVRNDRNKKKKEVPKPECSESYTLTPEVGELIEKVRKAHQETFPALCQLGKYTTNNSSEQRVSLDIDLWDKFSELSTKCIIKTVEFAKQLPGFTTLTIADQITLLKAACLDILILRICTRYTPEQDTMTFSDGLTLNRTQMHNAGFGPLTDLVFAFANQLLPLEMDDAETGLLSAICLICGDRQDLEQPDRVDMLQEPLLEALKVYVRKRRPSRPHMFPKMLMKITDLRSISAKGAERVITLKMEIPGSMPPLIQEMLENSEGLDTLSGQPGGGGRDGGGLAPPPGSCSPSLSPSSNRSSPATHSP
How it was run: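 HepG2 transiently transfected with multiplex GAL4-UAS reporter units including a human RARa–GAL4 chimera; 24 h compound exposure. Reporter mRNA quantified by RT-PCR, 6-FAM labeling and capillary electrophoresis; gain of signal versus DMSO.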

[13] = BSK_3C_Proliferation: Cell Proliferation Assessment in the BioMAP Diversity Plus: 3C Assay (AID 2283006); details: primary human endothelial cells (HUVEC);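 for AC50: potency may reflect either rise or fall in cell number versus DMSO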
How it was run: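 Human umbilical vein endothelial cells were grown sub-confluent and exposed to chemical for 48 h, then fixed with 10% TCA and stained with 0.1% sulforhodamine B; absorbance at 560 nm gave relative cell number, fitted bidirectionally against DMSO baseline.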

[14] = target: Peroxisome proliferator-activated receptor gamma (Homo sapiens) (UniProt P37231); assay: ATG_PPARg_TRANS: Attagene TRANS-FACTORIAL HepG2 Assay for human Peroxisome Proliferator-activated Receptor-gamma (PPARg) (AID 2283007; active = hit-call score of the fitted dose curve at least 0.9, where 1 is the maximum)
Sequence of Peroxisome proliferator-activated receptor gamma (Homo sapiens) (P37231 whole entry, looked up): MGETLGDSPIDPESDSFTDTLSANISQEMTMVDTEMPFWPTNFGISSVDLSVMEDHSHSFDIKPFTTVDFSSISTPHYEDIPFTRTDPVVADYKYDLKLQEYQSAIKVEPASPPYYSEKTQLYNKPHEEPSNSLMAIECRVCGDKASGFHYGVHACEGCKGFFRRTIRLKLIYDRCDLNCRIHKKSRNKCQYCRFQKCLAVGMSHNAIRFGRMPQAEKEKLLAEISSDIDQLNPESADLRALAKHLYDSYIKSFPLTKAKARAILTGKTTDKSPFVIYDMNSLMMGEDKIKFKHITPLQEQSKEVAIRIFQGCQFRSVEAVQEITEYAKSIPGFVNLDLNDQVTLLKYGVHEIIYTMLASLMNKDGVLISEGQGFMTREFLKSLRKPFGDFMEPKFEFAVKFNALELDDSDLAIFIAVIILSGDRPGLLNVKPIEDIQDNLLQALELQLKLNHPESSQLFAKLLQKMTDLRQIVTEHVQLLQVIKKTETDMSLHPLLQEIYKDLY
How it was run: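 Multiplexed reporter transcription units in HepG2, 24 h dosing, reporter transcripts quantified by fluorescent RT-PCR and capillary electrophoresis. Increase over DMSO scored.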

[15] = target: Nuclear receptor subfamily 1 group I member 2 (Homo sapiens) (UniProt O75469); assay: ATG_PXR_TRANS: Attagene TRANS-FACTORIAL HepG2 Assay for human Pregnane X Receptor (PXR) (AID 2283008; active = hit-call score of the fitted dose curve at least 0.9, where 1 is the maximum)
Sequence of Nuclear receptor subfamily 1 group I member 2 (Homo sapiens) (O75469 whole entry, looked up, the tested form may be a part): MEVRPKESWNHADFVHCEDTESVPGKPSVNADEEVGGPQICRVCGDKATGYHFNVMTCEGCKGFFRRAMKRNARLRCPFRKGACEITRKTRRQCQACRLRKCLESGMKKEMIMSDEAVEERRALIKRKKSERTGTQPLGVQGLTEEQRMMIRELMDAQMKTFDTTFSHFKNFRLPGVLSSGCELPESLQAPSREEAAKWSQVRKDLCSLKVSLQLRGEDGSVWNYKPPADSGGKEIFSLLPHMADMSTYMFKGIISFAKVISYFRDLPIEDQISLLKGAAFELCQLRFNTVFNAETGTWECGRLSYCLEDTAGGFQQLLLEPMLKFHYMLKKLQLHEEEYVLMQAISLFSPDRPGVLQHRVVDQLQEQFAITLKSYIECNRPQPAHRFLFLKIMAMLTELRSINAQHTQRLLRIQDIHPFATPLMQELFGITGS
How it was run: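 HepG2 cells transiently transfected with multiple reporter units, here a PXR-GAL4 chimera driving a GAL4-UAS reporter; 24 h compound exposure. Reporter mRNA measured by RT-PCR, FAM labelling and capillary electrophoresis; gain of signal fitted against DMSO baseline.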

[16] = target: human RAR-related Orphan Receptor beta (RORb), RORB (gene 6096) (UniProt Q92753); assay: ATG_RORb_TRANS: Attagene TRANS-FACTORIAL HepG2 Assay for human RAR-related Orphan Receptor beta (RORb) (AID 2283010; active = hit-call score of the fitted dose curve at least 0.9, where 1 is the maximum)
Sequence of human RAR-related Orphan Receptor beta (RORb), RORB (gene 6096) (Q92753 whole entry, looked up, the tested form may be a part): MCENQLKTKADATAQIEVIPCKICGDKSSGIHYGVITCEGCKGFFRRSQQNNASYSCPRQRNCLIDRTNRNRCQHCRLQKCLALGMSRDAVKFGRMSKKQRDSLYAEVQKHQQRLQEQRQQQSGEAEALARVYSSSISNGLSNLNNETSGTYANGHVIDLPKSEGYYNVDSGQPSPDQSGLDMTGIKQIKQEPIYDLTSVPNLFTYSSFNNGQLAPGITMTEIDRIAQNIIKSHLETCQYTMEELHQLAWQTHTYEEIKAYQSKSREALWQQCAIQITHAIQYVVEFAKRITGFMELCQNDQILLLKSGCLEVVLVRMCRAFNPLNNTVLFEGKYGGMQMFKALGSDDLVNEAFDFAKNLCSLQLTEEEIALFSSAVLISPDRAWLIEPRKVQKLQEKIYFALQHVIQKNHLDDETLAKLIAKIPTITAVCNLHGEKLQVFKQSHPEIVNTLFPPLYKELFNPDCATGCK
How it was run: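 HepG2 cells were transiently transfected with multiplexed GAL4-UAS reporter units expressing chimeric nuclear receptor–GAL4 proteins, then dosed for 24 h. Reporter mRNA was quantified by RT-PCR with fluorescent labelling and capillary electrophoresis; gain of signal was fitted relative to DMSO.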

[17] = ATG_NF_kB_CIS: Attagene CIS-FACTORIAL HepG2 Assay for human Nuclear Factor Kappa B (NF-kB) (AID 2282991); details: HepG2 Attagene cis-factorial NF-kB reporter mRNA; actives raise or lower the signal
How it was run: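 HepG2, transient multi-reporter transfection, cis promoter elements (endogenous TFs). 24 h exposure. Total RNA → RT → PCR → 6-FAM label → HpaI → CE. Gain/loss vs DMSO.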

[18] = target: human Peroxisome Proliferator-activated Receptor alpha (PPARa), PPARA (gene 5465) (UniProt Q07869); assay: ATG_PPARa_TRANS: Attagene TRANS-FACTORIAL HepG2 Assay for human Peroxisome Proliferator-activated Receptor alpha (PPARa) (AID 2283001; active = hit-call score of the fitted dose curve at least 0.9, where 1 is the maximum)
Sequence of human Peroxisome Proliferator-activated Receptor alpha (PPARa), PPARA (gene 5465) (Q07869 whole entry, looked up, the tested form may be a part): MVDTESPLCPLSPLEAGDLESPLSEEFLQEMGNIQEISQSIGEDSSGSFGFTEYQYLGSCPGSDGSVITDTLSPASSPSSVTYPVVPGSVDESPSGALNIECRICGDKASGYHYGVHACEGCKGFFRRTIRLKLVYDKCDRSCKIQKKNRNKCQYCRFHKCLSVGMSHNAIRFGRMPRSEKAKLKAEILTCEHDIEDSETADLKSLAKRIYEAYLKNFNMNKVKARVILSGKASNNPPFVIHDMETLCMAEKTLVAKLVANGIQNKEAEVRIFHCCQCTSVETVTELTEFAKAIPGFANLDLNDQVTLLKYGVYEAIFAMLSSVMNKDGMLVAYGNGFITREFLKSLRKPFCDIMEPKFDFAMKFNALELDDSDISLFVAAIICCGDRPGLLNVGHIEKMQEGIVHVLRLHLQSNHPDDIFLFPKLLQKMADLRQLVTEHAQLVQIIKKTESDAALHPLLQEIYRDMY
How it was run: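 Measures transcriptional activity of an exogenous chimeric PPARa-Gal4 protein in transiently transfected HepG2 cells after 24 h dosing. Reporter mRNA quantified via RT-PCR and capillary electrophoresis; DMSO served as negative control.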

[19] = target: human Retinoic Acid Receptor beta (RARb), RARB (gene 5915) (UniProt P10826); assay: ATG_RARb_TRANS: Attagene TRANS-FACTORIAL HepG2 Assay for human Retinoic Acid Receptor beta (AID 2283004; active = hit-call score of the fitted dose curve at least 0.9, where 1 is the maximum)
Sequence of human Retinoic Acid Receptor beta (RARb), RARB (gene 5915) (P10826 whole entry, looked up, the tested form may be a part): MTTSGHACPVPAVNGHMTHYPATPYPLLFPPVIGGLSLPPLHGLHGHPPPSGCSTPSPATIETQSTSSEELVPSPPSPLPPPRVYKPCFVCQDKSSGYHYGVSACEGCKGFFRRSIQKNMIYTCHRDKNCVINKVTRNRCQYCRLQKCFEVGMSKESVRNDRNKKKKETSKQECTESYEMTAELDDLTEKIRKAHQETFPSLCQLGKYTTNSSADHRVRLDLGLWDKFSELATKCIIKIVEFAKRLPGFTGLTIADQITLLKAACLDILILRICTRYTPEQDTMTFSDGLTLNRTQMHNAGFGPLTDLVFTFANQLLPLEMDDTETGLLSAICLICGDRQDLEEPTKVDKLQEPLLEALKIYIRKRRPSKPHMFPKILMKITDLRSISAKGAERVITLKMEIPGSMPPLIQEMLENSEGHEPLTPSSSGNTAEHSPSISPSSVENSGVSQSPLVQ
How it was run: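 HepG2 cells transiently transfected with multiplexed GAL4-UAS reporter units expressing chimeric NR–Gal4 fusions; 24 h compound exposure. Reporter mRNA quantified by RT-PCR, 6-FAM labelling, HpaI digestion and capillary electrophoresis; gain-of-signal fitted against DMSO baseline.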

[20] = target: human Retinoic Acid Receptor gamma (RARg), RARG (gene 5916) (UniProt P13631); assay: ATG_RARg_TRANS: Attagene TRANS-FACTORIAL HepG2 Assay for human Retinoic Acid Receptor gamma (RARg) (AID 2283009; active = hit-call score of the fitted dose curve at least 0.9, where 1 is the maximum)
Sequence of human Retinoic Acid Receptor gamma (RARg), RARG (gene 5916) (P13631 whole entry, looked up, the tested form may be a part): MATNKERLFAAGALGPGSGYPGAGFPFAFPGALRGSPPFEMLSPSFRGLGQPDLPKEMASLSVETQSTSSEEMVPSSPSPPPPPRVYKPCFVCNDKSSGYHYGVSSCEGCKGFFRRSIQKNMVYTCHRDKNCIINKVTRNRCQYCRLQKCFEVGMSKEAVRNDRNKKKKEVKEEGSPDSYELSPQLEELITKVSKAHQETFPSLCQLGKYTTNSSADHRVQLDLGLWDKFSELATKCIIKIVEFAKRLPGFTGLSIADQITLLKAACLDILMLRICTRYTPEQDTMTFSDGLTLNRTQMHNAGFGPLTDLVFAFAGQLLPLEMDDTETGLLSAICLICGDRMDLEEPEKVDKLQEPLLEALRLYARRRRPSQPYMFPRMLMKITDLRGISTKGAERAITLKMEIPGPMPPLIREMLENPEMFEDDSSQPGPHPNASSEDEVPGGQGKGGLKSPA
How it was run: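 HepG2 cells transiently transfected with multiplexed reporter units expressing chimeric RARg-GAL4 and GAL4-UAS-driven reporters; 24 h compound exposure. Reporter mRNA quantified by RT-PCR with fluorescent labelling and capillary electrophoresis; gain-of-signal fitted relative to DMSO baseline.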

Measured: AC50

Clc1ccc(Cl)c(Cl)c1
not listed: [15] | [16] | [17] | [18] | [19] | [20]
inactive: all other assays above

[Cl-].[Cl-].[Hg+2]
active: [3] 5.59 µM | [5] 55.4 µM | [6] 34.8 µM | [7] 34.1 µM | [8] 20 µM | [9] 30.9 µM | [13] 32.6 µM
inactive: [1] | [2] | [4] | [11] | [14] | [15] | [16]

CCOC(=O)[C@]1(c2ccccc2)Oc2ccccc2[C@@H]1N
active: [1] 46.4 µM | [2] 24.5 µM | [17] 33 µM | [3] 34.7 µM | [4] 28.8 µM | [6] 20 µM | [7] 20 µM | [9] 29.6 µM | [13] 30.9 µM | [15] 11 µM
inactive: [8] | [18] | [11] | [19] | [12] | [14] | [20]

CC(C)COC(=O)c1ccccc1C(=O)OCC(C)C
inactive: [1] | [2] | [7] | [9] | [18] | [11]
active: [3] 36 µM | [4] 83 µM | [6] 12.4 µM | [8] 26.8 µM | [13] 28.6 µM | [14] 44.6 µM

c1ccc(C2CO2)cc1 (configuration not stated)
not listed: [10] | [12] | [15] | [16] | [17] | [19] | [20]
inactive: all other assays above

CS(=O)(=O)NC(=O)c1cc(Oc2ccc(C(F)(F)F)cc2Cl)ccc1[N+](=O)[O-]
active: [7] 28.6 µM | [14] 30.3 µM | [15] 7.65 µM
not listed: [10] | [16] | [17]
inactive: all other assays above

OCCOCCO
not listed: [5] | [12] | [14] | [15] | [16] | [17] | [18] | [20]
inactive: all other assays above

C[N+](C)(C)CC1CO1 (configuration not stated)
not listed: [10] | [12] | [14] | [15] | [17] | [18] | [19] | [20]
inactive: all other assays above

COC(=O)Nc1nc2ccccc2[nH]1
active: [3] 21.4 µM | [7] 10.9 µM | [9] 20 µM | [13] 9.95 µM
not listed: [17] | [19]
inactive: all other assays above

Nc1cc(Cl)cc(C(=O)O)c1Cl
not listed: [12] | [15] | [17] | [19]
inactive: all other assays above

Nc1ccc(N=Nc2ccccc2)cc1
active: [3] 3.6 µM | [4] 36.2 µM | [13] 12.2 µM | [14] 100 µM
not listed: [10] | [16] | [17]
inactive: all other assays above
